This is a sample that favours compounds with a hit; in the whole collection about 3.3% have one here.
DRD3 antagonist = antagonists of human D3 dopamine receptor; P35462; D3R cells, DiscoveRx beta-arrestin luminescence, antagonist mode; active compounds read low; max response, negative = inhibition, %; hit rate 2.5% among 360,000; AID 652054; in the data active means max response below about -50%; inconclusive means no clear call, values can overlap the other calls; further: on the % scale 0 is the no-effect control and ±100 the full control effect
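Cells expressing the human receptor were seeded at 1500 cells/well, incubated overnight at 37 degrees C in 5% CO2, then exposed to library compounds with dopamine controls for 90 minutes at 37 degrees C before luminescent detection.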
PI5P4K alpha inh = PI5P4K alpha (human) kinase inhibition. PI5P4Kalpha enzyme, ADP-Glo luminescence, 60 min; active compounds read low. max response, %. P48426. hit rate 1.2% among 330,000; active means max response of -50% or lower; inconclusive means between -30% and -50%; inactive means -30% or higher; further: value at the top dose of about 77 µM; on the % scale 0 is the no-effect control and ±100 the full control effect
Target sequence (P48426 whole entry, looked up): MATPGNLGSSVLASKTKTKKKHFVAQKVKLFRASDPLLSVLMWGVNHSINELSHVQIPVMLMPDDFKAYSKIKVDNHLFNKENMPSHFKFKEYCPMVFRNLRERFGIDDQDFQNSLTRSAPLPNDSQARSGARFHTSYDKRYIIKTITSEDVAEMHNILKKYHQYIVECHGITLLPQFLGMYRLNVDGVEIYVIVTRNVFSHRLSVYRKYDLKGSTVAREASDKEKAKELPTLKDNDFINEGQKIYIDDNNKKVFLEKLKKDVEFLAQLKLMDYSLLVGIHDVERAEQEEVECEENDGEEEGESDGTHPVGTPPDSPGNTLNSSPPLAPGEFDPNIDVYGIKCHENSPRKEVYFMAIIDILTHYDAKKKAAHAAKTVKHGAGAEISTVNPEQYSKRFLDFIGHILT
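qHTS, 1536-well: enzyme/substrate mix, compound by pin tool, 5 microM ATP final; RT 60 min; ADP-Glo reagents 1 (45 min) then 2 (30 min); luminescence.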
DRD3 agonist = D3 dopamine receptor (human) agonism. max activation, %. hit rate 0.58% among 410,000. D3R DiscoveRx beta-arrestin cells, luminescence, 90 min. AID 652048; in the data active means max activation above about 30%; further: 0% is about no effect
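Cells at 1500/well, incubated overnight, then treated with pinned compounds (dopamine as control) for 90 min at 37 degrees C. DiscoveRx reagent added for 30 - 60 minutes at room temperature; luminescence read.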
PI4K2A block = PI4K2A (human) kinase inhibition; purified PI4K2A, ADP-Glo luminescence, 1 h; active compounds read low; Q9BTU6; activity change, negative = inhibition, % at 76.9 µM; hit rate 0.13% among 420,000; in the data active means activity change below about -50%; inconclusive means mostly about -30% to -49%;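 further: -100% = wells without enzyme as full effect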
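Compounds are screened against recombinant PI4K2A using PI as substrate and ATP, the latter dispensed at 300 microM. Reactions run one hour at ambient temperature before ADP-Glo detection; full inhibition defined by wells lacking enzyme.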
LDHA inh = blocks human lactate dehydrogenase A. purified LDHA, NADH/diaphorase-resazurin fluorescence; active compounds read low. activity change, % (values are at about 110 or 230 µM). hit rate 0.15% among 480,000. AID 1347041; in the data active means activity change below about -30%; inconclusive means mostly about -25% to -30%;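 further: plate controls were DMSO wells for no effect and wells without enzyme for full effect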
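Resorufin fluorescence (ex540/em590), read at 0 and 20 min after diaphorase/resazurin addition, reports the NADH left after a 5 min room-temperature reaction of 2 nM human LDH5 with 0.06 mM NADH and 0.2 mM pyruvate.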
An asterisk follows results filed as active; ? = inconclusive; nt = no result given.

SMILES	DRD3 antagonist	PI5P4K alpha inh	DRD3 agonist	PI4K2A block	LDHA inh
C=C1C(=O)C23CCC4C(C)(C(=O)OC)CCCC4(C)C2CCC1(O)C3 (stereo not given)	-105.8*	-7.4	-29.0	24.7	-1.2
COc1ccc(NC(C)=O)c([N+](=O)[O-])c1[N+](=O)[O-]	2.7	-2.1	17.5	-0.7	17.8
O=C(Nc1ccc2c(c1)OCCO2)C(CCc1ccccc1)N1CCC(Cc2ccccc2)CC1 (stereo not given)	-69.1*	16.3	-13.8	1.2	6.5
Cc1cc(=O)oc2cc(OCC(=O)NC(Cc3c[nH]c4ccc(O)cc34)C(=O)O)c(Cl)cc12 (stereo not given)	11.8	-3.9	30.7*	2.2	10.9
Cc1ccc(C(=O)NCC(=O)OCc2cc(=O)oc3cc(O)ccc23)cc1C	nt	nt	nt	nt	11.4
O=C(Cn1c(=O)c2c(ncn2Cc2ccccc2)n(Cc2ccccc2)c1=O)N1CCNC1=O	nt	nt	nt	nt	3.6
COc1ccc(C(=O)Nc2nc(N3C(=O)c4ccccc4C3=O)n(-c3ccccc3)n2)cc1	-91.0*	-5.4	-6.4	-14.3	6.6
CC(=O)Nc1ccc(NC(=O)c2nn(CCC(C)C)c(=O)c3ccccc23)cc1	nt	nt	nt	nt	-2.8
Cc1nn(C)c(C)c1CNC(=O)Nc1ccccc1	nt	nt	nt	nt	-4.1
c1cncc(-c2nc(-c3ccco3)cs2)c1	-63.1*	?	-4.4	-11.4	-7.4
COc1ccc(-n2nc(C(=O)c3cccs3)cc(-c3nc4ccccc4[nH]3)c2=N)cc1	-55.7*	nt	-6.3	-1.8	-2.5
Oc1c(Br)cc(Br)cc1C=NCc1ccccc1	-57.4*	?	-27.9	?	1.6
O=C(CS(=O)c1ccc(C(F)(F)F)cc1[N+](=O)[O-])Oc1ccc(Cl)cc1 (stereo not given)	-96.5*	2.2	-4.3	-10.6	6.9
CC(=O)N(c1ccccc1)c1nc(CSc2nnc(C3CC3)n2Cc2ccccc2)cs1	nt	nt	nt	nt	0.3
COc1cc2[nH]c(=S)n(C3CCCC3)c(=O)c2cc1OC	35.9	nt	12.0	-1.6	-2.5
COc1ccccc1N1CCN(CCN2C(=O)C3CCCCN3C2=O)CC1 (stereo not given)	-79.1*	-9.0	-20.7	-16.7	-2.8
CC(=O)c1ccc(NC(=O)CN2CCC(C(=O)c3ccc4c(c3)OCCO4)CC2)cc1	-5.9	1.8	-2.1	0.6	-4.1
Cc1nc2cc(Oc3nc(NCCN(C)C)nc4ccsc34)ccc2s1	-59.1*	-9.7	-14.7	1.8	-3.9
CCOC(=O)c1c(C)[nH]c(C(=O)OC(C)C(=O)Nc2ncc(Cl)cc2Cl)c1C (stereo not given)	nt	nt	nt	nt	-2.7
C[C@@H]1CN([C@H](C)CO)C(=O)CCCn2nncc2CO[C@@H]1CN(C)C(=O)Nc1ccc2c(c1)OCO2	-60.3*	-14.4	-10.4	-10.4	12.5
CN(Cc1ccc(C(F)(F)F)cc1)C(=O)c1cc(C2CC2)nc2ccccc12	nt	nt	nt	nt	4.3
COC(=O)c1ccccc1OS(=O)(=O)c1ccc2oc(=O)ccc2c1	nt	nt	nt	nt	11.3
COc1ccc(/C=N/Nc2nnc(C)n2N)cc1OC(C)=O	-56.3*	11.6	-10.4	?	33.4
COc1cc(/C=C2\S/C(=N/S(=O)(=O)c3ccccc3)NC2=O)c([N+](=O)[O-])cc1OC	-87.6*	-54.9*	-4.0	-5.8	-8.6
Cn1c(=O)n(CC(=O)NC2CCCCC2)c(=O)c2ccccc21	-58.5*	8.2	-6.6	-2.0	-2.8
SMILES	DRD3 antagonist	PI5P4K alpha inh	DRD3 agonist	PI4K2A block	LDHA inh
S=c1[nH]nc(Nc2ccc(Cl)cc2)s1	101.7	-73.5*	-3.1	-4.4	-18.5
O=C1Nc2cc(Cl)c(Cl)cc2N(O)N1c1ccc(Br)cc1F	nt	nt	nt	nt	-7.6
CCN1CCN(C(=O)Cn2cnc3c2c(=O)n(C)c(=O)n3C)CC1	nt	nt	nt	nt	-14.0
CC(=O)N1CCN(C(=O)c2oc3ccccc3c2C)CC1	-10.6	-0.2	-2.9	4.1	-16.9
CCc1nc2c(OCc3ccc(C(=O)OC)cc3)cccn2c1N(C)C(=O)c1ccc(OC)cc1	-26.1	-2.8	-1.3	-3.7	10.5
O=c1[nH]c(-n2cccc2)c(-c2c(-c3ccc(Cl)cc3)[nH]c3[nH]c(=O)[nH]c(=O)c23)c(=O)[nH]1	nt	nt	nt	nt	-11.6
O=C1/C(=C/c2ccccc2)CN(C(=O)CCN2CCOCC2)C/C1=C\c1ccccc1	-77.2*	21.5	-19.3	-24.5	0.4
C=CCc1ccccc1OCCn1ccnc1	-51.8*	5.2	5.6	1.7	-9.1
O=C(Nc1ccc(OCc2ccccc2)cc1)Nc1nnc([C@H]2C[C@H](O)[C@@H](CO)O2)s1	-52.8*	-21.1	-14.3	1.0	-5.2
COc1cc(C(=O)NCC(c2ccco2)N2CCCC2)ccc1OCc1ccc(Cl)cc1Cl (stereo not given)	?	-3.7	-1.5	-3.6	1.5
FC(F)(F)Oc1ccccc1C(c1nnnn1-c1ccc2c(c1)OCCO2)N1CCN(C/C=C/c2ccccc2)CC1 (stereo not given)	-57.2*	10.2	-14.4	-1.8	-4.6
COc1cccc(-n2c(C)c(C)c3c2ncn2nc(-c4ccco4)nc32)c1	nt	nt	nt	nt	-5.5
O=C(CSc1ccc2nnc(-c3ccncc3)n2n1)Nc1ccc2c(c1)OCCO2	-59.3*	-0.5	-4.1	7.2	-2.7
Cc1ccccc1NC(=O)Nc1cc2c(cc1Oc1ccccc1)n(C)c(=O)n2C	nt	nt	nt	nt	-0.4
COc1cc(-c2nnc(CSc3nc(C4CC4)n(-c4ccccc4)n3)o2)cc(OC)c1OC	nt	nt	nt	nt	-2.7
COc1ccc2cc(C(c3nnnn3C(C)(C)C)N3CCSCC3)c(=O)[nH]c2c1 (stereo not given)	-57.1*	nt	-7.0	-2.0	-6.6
Cc1ccccc1C(=O)Nc1cccc(C(=O)N/N=C/c2cc(Cl)cc([N+](=O)[O-])c2O)c1	-51.7*	?	-10.9	-17.9	-4.2
O=C1NC(=S)SC1=Cc1ccccc1C(=O)O	2.5	-77.6*	9.6	-7.1	-9.5
CCCn1nc(C(=O)Nc2ccc(OCC(C)C)c(Cl)c2)c2ccccc2c1=O	nt	nt	nt	nt	1.4
CC(=O)/C(N=Nc1cc2c(c([N+](=O)[O-])c1C)C(C)(C)CC2(C)C)=C(\C)O	20.7	0.4	34.0*	3.1	-8.9
CCCCSCCCNC(=O)c1ccc2c(c1)N(Cc1cccc(Cl)c1)C(=O)c1ccccc1S2=O (stereo not given)	nt	nt	nt	nt	11.6
CSc1ccc(/C=C/C(=O)Nc2ccccc2)cc1	6.6	-13.9	-8.4	-51.8*	-1.8
CCOc1ccc(C2NC(=O)C(C#N)=C(S)N2c2ccc(OC)cc2)cc1OC (stereo not given)	-68.3*	-16.2	0.1	-8.8	-4.7
COc1ccc(Cn2c(O)c(C=Nc3ccccc3C(=O)O)c3ccccc3c2=O)cc1	66.6	-12.9	23.1	-5.1	-4.9
Cc1ccccc1Cn1cc(CCC(=O)NC(C)c2ccccc2)c2ccccc21 (stereo not given)	nt	nt	-11.3	-1.8	-2.6
SMILES	DRD3 antagonist	PI5P4K alpha inh	DRD3 agonist	PI4K2A block	LDHA inh
CN(C)c1ccc2nc3ccc(=[N+](C)C)cc-3sc2c1	-60.4*	-24.3	-20.7	?	9.9
COc1cccc(N=c2oc3cc(O)ccc3cc2C(=O)NCC2CCCO2)c1 (stereo not given)	14.3	?	31.0*	1.2	-0.1
CCN(CCC(=O)Nc1ccc(Br)c(C)c1)Cc1ccccc1	-82.0*	1.0	-15.6	5.4	-4.6
CC1COCC(C)N1C(=O)c1cccnc1 (stereo not given)	-124.8*	0.1	0.5	0.4	-0.4
Cc1ccc2c(Cl)cc(Cl)c(O)c2n1	-110.4*	0.1	-18.1	-5.9	16.5
O=S(=O)(Nc1cc(Sc2ncn[nH]2)c(O)c2ccccc12)c1ccccc1	-100.0*	-90.0*	-5.1	-63.6*	51.2

Bioassay records: PubChem, National Center for Advancing Translational Sciences (NCATS)
